NCOA2 inhibitor = inhibits human steroid receptor coactivator 2; Q15596; HEK293 GAL4-SRC2 luciferase reporter, luminescence; inhibition, % at 9 µM; actives 0.17% (n = 370,000); AID 651957;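 active = inhibition above the mean inhibition of all tested compounds plus 3 SD, set per campaign, cut at about 52% in these data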;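 also: 0% = DMSO treated cells and 100% = cells given Gossypol at 36 µM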
Gli-Sufu antag = blocks Gli-Sufu signaling in a luciferase reporter. Sufu-KO-LIGHT fibroblasts, Gli luciferase reporter luminescence. inhibition, % at 5 µM. actives 0.74% (n = 340,000);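 active = inhibition above about 55%, limit read from the data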;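 also: 0% = DMSO-treated cells and 100% = wells with medium but no cells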
NR5A2 inv ag = inverse agonists of human LRH-1 (NR5A2) | actives 0.13% (n = 360,000) | inhibition, % at 3.6 µM | HEK293T StAR-luciferase reporter, LRH-1 transfected, 24 h;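 active = inhibition above the mean inhibition of all tested compounds plus 3 SD, cut at about 73% in these data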;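 also: 0% = DMSO wells and 100% = reporter-only cells lacking LRH-1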
Target sequence (O00482 whole entry, looked up): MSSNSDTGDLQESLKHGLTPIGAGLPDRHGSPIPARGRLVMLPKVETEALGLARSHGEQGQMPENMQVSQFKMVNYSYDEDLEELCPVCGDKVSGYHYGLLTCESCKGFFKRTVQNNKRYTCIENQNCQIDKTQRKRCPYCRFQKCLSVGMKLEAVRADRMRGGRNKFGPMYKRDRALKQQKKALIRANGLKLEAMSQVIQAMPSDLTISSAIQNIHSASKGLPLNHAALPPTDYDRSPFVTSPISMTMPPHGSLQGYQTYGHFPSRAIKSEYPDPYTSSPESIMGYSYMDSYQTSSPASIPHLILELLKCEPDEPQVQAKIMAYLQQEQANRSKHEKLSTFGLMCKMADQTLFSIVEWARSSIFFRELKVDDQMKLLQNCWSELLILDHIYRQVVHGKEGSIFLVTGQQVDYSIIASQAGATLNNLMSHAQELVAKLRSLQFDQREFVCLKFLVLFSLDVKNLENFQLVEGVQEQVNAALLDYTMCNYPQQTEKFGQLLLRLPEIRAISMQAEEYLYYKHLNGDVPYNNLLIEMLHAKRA
NCOA1 inh = inhibitors of human steroid receptor coactivator 1 (SRC1); HEK293 GAL4-SRC1 luciferase reporter, luminescence; inhibition, % at 3.6 µM; actives 0.12% (n = 360,000); Q15788; AID 588354;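 active = inhibition above the campaign mean plus 3 SD, with each screening campaign given its own cutoff, cut at about 60% in these data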;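 also: 0% = DMSO treated cells and 100% = gossypol at 36 µM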
NR2F2 inh = inhibitors of human COUP-TFII (NR2F2). actives 0.7% (n = 370,000). P24468. inhibition, % at 8.6 µM. AID 686940. HEK293T NGFI-A luciferase reporter, luminescence;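 active = inhibition above a per-plate cutoff, mean inhibition of test wells between control levels plus 3 SD, cut at about 38% in these data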;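 also: cells cotransfected with COUP-TFII expression vector driving the NGFI-A reporter; 0% = median of COUP-TF2 test wells and 100% = reporter-only cells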
SRC3 inh = inhibits human SRC3 coactivator. Q9Y6Q9. HEK293 GAL4-SRC3 luciferase reporter, luminescence. inhibition, % at 3.6 µM. actives 0.17% (n = 360,000). AID 588352;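 active = inhibition above a per-campaign cutoff, the mean of all compounds plus 3 SD, cut at about 60% in these data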;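 also: 0% = DMSO-treated cells and 100% = gossypol-treated cells at 36 µM; higher means less SRC3-driven luciferase light from the GAL4 reporter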
Gal4-VP16 ctr = counter-screen for COUP-TFII antagonists: inhibitors of VP16; actives 25% (n = 2,500); inhibition, % at 8.5 µM; shares compounds with NR2F2 inh; HEK293 Gal4-VP16 luciferase reporter, luminescence; AID 687007; in the data active = inhibition above about 13%
NR2F2 inh conf = COUP-TFII (NR2F2) inhibition, confirmation assay. shares compounds with NR2F2 inh. HEK293 NGFI-A luciferase reporter, luminescence. inhibition, % at 8.5 µM. actives 45% (n = 2,500);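 active = mean inhibition over three repeats above a set limit taken from the earlier primary screen, cut at about 38% in these data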;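 also: 100% = cells given the luciferase reporter alone without the COUP-TF2 vector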
* hit, by the source's call; . = no result given. Sampled rows, rich in hits. Any-hit rate of the full collection: about 1.3%.

SMILES	NCOA2 inhibitor	Gli-Sufu antag	NR5A2 inv ag	NCOA1 inh	NR2F2 inh	SRC3 inh	Gal4-VP16 ctr	NR2F2 inh conf
O=C(N/N=C\c1c(O)ccc2ccccc12)c1ccc(O)cc1	5.3	16.8	7.3	19.5	10.9	19.7	.	.
COc1ccc(OCC(=O)N2CCN(c3nnc(-c4ccc(C)cc4)c4ccccc34)CC2)cc1	9.4	2.5	16.9	7.3	37.8*	27.1	-7.2	16.1
CC[C@H]1CN2CCc3cc(OC)c(OC)cc3C2C[C@@H]1C[C@H]1NCCc2cc(OC)c(OC)cc21 (stereo partly specified)	70.3*	64.7*	103.9*	95.9*	91.9*	95.4*	9.6	84.2*
COc1ccccc1CNc1nc(NCc2ccccc2OC)c2sccc2n1	15.9	.	2.0	-3.8	53.0*	1.7	3.6	26.4
O=C(Nc1ccc(C(F)(F)F)cc1)c1csc(-c2ccncc2)n1	6.6	5.4	13.7	8.1	20.4	20.4	.	.
C=CCOC(=O)C(CO)NC(=O)CCCC(=O)O (stereo unspecified)	0.6	.	.	.	-24.6	.	.	.
O=C(NCC(c1ccccc1)c1ccccc1)[C@H](Cc1c[nH]c2ccccc12)NC1(C(=O)NC2CCCCC2)CCCCCC1	.	.	.	.	2.1	.	.	.
O=C(c1ccc(F)cc1)C1CCN(c2ncnc3sccc23)CC1	.	.	.	.	62.6*	.	2.9	56.0*
CN(Cc1cccc(Cl)c1Cl)C(=O)c1cccc(S(=O)(=O)N2CCN(Cc3ccccc3)CC2)c1	11.3	46.7	30.7	-2.8	41.9*	0.7	-3.4	26.2
COc1ccc(NS(=O)(=O)c2ccc(-c3coc(C)n3)cc2)cc1	-6.9	9.0	15.9	-3.0	-22.1	14.4	.	.
N#C/C(=C\c1ccc(-c2ccc(F)cc2)o1)C(=O)Nc1nc(-c2cccs2)cs1	-4.0	-4.0	-3.7	4.1	0.8	14.6	.	.
O=C(Nc1ccc(S(=O)(=O)N2CCCC2)cc1)c1ccc(OCC2CCCO2)cc1 (stereo unspecified)	22.4	1.9	23.7	-16.2	38.4*	-4.7	-2.1	17.5
NC(Cc1ccc(Cl)cc1)c1csc(NC(=O)NCC2CCCCC2)n1 (stereo unspecified)	59.5*	.	-7.8	-3.8	81.1*	12.2	2.3	0.0
CCOc1ccc(CN2CCN(C(=O)c3cccc4ccccc34)CC2)cc1	14.7	46.8	15.6	10.9	59.2*	12.5	3.4	34.8
Cc1cccc(-c2nc(CS(=O)CC(=O)NCc3cccs3)c(C)o2)c1 (stereo unspecified)	-1.4	-2.4	-24.5	-33.7	7.0	9.7	.	.
CS(=O)(=O)Nc1ccc(N2CCN(c3ccc(C(F)(F)F)cn3)CC2)nc1	15.8	22.9	8.7	1.1	43.1*	13.8	-2.5	10.7
CC(C)OC(=O)CSc1nc(N)c(C#N)c(-c2cccs2)c1C#N	10.2	12.8	31.2	12.1	44.7*	24.5	5.0	25.2
O=C(Cc1c(Cl)cccc1Cl)Nc1ccncc1	9.0	-6.7	44.3	-45.8	-11.4	18.4	.	.
COc1ccc(NC(=O)c2cccc(S(=O)(=O)N3CCN(c4ccccc4)CC3)c2)c(OC)c1	-2.2	-3.5	-2.9	-1.6	14.3	-8.7	.	.
Cc1cccc(C(=O)Nc2ccc(N3CCN(c4ccc(C(F)(F)F)cn4)CC3)nc2)c1	9.9	10.7	8.0	-16.7	8.9	12.9	.	.
CC(C)c1ccc(OC[C@@H](O)CN2CCC(C(O)(c3ccccc3)c3ccccc3)CC2)cc1	-13.7	.	.	.	27.1	.	.	.
Cc1cc(C(F)(F)F)n(-c2nc(C(=O)NN)cs2)n1	-29.1	14.3	5.3	3.5	37.4*	7.0	-5.7	-4.1
CC(C)c1ccc(/C=C2\SC(=S)N(CCC(=O)N3CCCCC3CCO)C2=O)cc1 (stereo unspecified)	48.3	20.2	-5.4	25.7	41.2*	42.2	-29.6	10.0
Nc1nc2ccccc2cc1C(=O)NCc1ccc(-c2ccccc2)cc1	17.0	.	57.9	.	64.6*	.	6.9	67.9*
O=C(/C=C\Nc1ccc2c(c1)OCO2)c1ccccn1	73.1*	-6.4	-34.2	12.1	46.1*	34.4	30.8*	52.1*
O=C(OCc1ccc(CSc2nnc(-c3cccc4ccccc34)o2)cc1)c1ccc(F)cc1	.	.	.	.	16.9	.	.	.
COc1cc(NC(=O)c2cc3c(C)nc4ccccc4c3o2)cc(OC)c1OC	-14.0	24.4	24.6	14.3	-4.1	17.3	.	.

Bioassay records (PubChem BioAssay)
